The list is not random: actives were taken first. Their share in the collection is about 21%.
DRD3 antagonist – antagonists of human D3 dopamine receptor; D3R cells, DiscoveRx beta-arrestin luminescence, antagonist mode; hits give low values; AID 652054; actives 2.5% (n = 360,000); max response, negative = inhibition, %; P35462; in the data active = max response below about -50%; inconclusive = no clear call, values can overlap the other calls
Target sequence (P35462 whole entry, looked up): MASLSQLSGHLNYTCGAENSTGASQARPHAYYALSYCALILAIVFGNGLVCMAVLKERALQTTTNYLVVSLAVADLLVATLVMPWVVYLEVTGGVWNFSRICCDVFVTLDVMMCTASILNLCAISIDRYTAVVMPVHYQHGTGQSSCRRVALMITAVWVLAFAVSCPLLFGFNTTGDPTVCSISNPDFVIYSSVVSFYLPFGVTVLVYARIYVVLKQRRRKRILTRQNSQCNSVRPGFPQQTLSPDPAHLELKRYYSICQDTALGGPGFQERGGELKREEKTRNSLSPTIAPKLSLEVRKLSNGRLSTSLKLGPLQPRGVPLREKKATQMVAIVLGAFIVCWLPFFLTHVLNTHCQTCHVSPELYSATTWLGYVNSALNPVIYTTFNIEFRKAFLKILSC
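Cells plated overnight at 1500 cells/well, then exposed to library compounds with dopamine controls for 90 minutes at 37 degrees C. DiscoveRx reagent added for 30–60 minutes at room temperature; luminescence read, quantitative HTS format.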
DT40 TDP1 CPT – growth inhibition of DT40 Tdp1-/-;hTDP1 cells with camptothecin (screen for TDP1 inhibitors) | chicken DT40 Tdp1-/-;hTDP1 cells + 20 nM CPT, ATP luminescence, 48 h | Potency, µM (doses to about 46.2 µM), usual class: inhibitors | actives 12% (n = 420,000); note: nearly all actives have a fitted effect of over 55% in size
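Chicken DT40 Tdp1-/- cells stably complemented with human TDP1 were seeded at 400 cells/well in medium containing 20 nM camptothecin, exposed to pin-transferred compounds, and grown at 37 °C for at least 48 hr. Viability was read as ATP luminescence.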
ClpP mod – qHTS Assay for Activators of ClpP; purified B. subtilis ClpP, FRET peptide cleavage, 20 min; Potency, µM (doses to about 57.5 µM); actives 1.9% (n = 340,000); AID 651965, 2013; active = well fitted falling curve with a large enough effect; inconclusive = small, poorly fitted or top-dose-only effect; inactive = no such curve, though single readings can be large or run the other way; note: the source files actives as falling curves though it sought activators and does not explain the sign; nearly all actives have a fitted effect of over 65% in size
Target sequence (P80244 whole entry, looked up): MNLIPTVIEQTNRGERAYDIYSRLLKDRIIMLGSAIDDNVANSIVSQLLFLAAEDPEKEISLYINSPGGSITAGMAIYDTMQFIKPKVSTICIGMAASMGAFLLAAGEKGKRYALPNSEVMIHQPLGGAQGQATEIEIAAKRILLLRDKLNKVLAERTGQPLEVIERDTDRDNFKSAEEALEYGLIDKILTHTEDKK
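ClpP 10 microg/mL final, pH 8 Tris/KCl buffer with BSA, glycerol, Tween-20; compound pinned in; FRET-FV substrate; RT 20 min; Ex320/Em430; ΔFRET vs ADEP 5.8 microM, DMSO, no enzyme.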
DRD3 agonist – activates the human D3 dopamine receptor; actives 0.58% (n = 410,000); D3R DiscoveRx beta-arrestin cells, luminescence, 90 min; P35462; max activation, %; in the data active = max activation above about 30%
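Agonist-mode cell screen: cells plated at 1500/well and incubated overnight at 37 °C, then exposed to library compounds for 90 min at 37 °C. Detection reagent was added for 30–60 min at room temperature, and luminescence was read.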
IL-1B inflam inh – blocks inflammasome-driven IL-1 beta release; actives 4.7% (n = 360,000); activity change, % at 57.5 µM; THP-1 LPS/ATP IL-1B secretion, AlphaLISA, 16 h; hits give low values; in the data active = activity change below about -50%; inconclusive = mostly about -30% to -49%
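Secreted IL-1B measured by AlphaLISA bead assay after 16 h compound exposure of THP-1 cells; compounds (final up to 57.5 uM) added 1 h before LPS (250 ng/mL) and ATP (1.25 mM) stimulation; lower signal means less secretion.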
TDP1 cell noCPT – qHTS for Inhibitors of human tyrosyl-DNA phosphodiesterase 1 (TDP1): qHTS in cells in absence of CPT. Potency, µM (doses to about 46.2 µM), hits mostly inhibitors. DT40 Tdp1-/- hTDP1 cells, no CPT, ATP luminescence, 48 h. actives 15% (n = 420,000); note: nearly all actives have a fitted effect of over 55% in size
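Camptothecin absent (DMSO only). Human TDP1-complemented DT40 knockout cells, 400 cells/well, 37 °C for minimum 48 hr; ATP measured via CellTiter-Glo, 30 min dark incubation, luminescence.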
Each line names hits and unclear results; the compound was inactive in the other large screens; ! = not active in a repeat. Unless noted, calls come from the whole dose curve; as a rule, active = well fitted inhibition curve with a large enough effect; inconclusive = small, poorly fitted or top-dose-only effect; inactive = flat fitted curve, though single readings scatter.

CC(C)c1ccc(CN2CCC2(C)C(=O)Nc2cccc(Oc3ccccc3)c2)cc1 (configuration not stated)	DT40 TDP1 CPT inconclusive, TDP1 cell noCPT 18µM
Cc1cc(C)nc(NS(=O)(=O)c2ccc(NC(=O)c3ccc(S(=O)(=O)N4CC(C)OC(C)C4)cc3)cc2)n1 (configuration not stated)	none
OC[C@@H]1CN(Cc2cccc3ccccc23)C[C@H](n2cnc3c(NCc4ccco4)ncnc32)O1	DT40 TDP1 CPT 21µM, IL-1B inflam inh inconclusive, TDP1 cell noCPT 21µM
O=C(NCc1ccccc1)C(c1cc2ccccc2o1)n1c(=O)c(-c2ccco2)nc2ccccc21 (configuration not stated)	DT40 TDP1 CPT inconclusive, TDP1 cell noCPT inconclusive
O=C(N1CCOCC1)N1CCN(c2nc(-c3ccccc3)cs2)CC1	TDP1 cell noCPT inconclusive
Cc1cc(COc2ccccc2)oc1C(=O)O	none
CCCc1oc2ccc(NS(=O)(=O)c3ccc(OCC)cc3)cc2c1C(=O)OCC	DT40 TDP1 CPT 6.51µM, TDP1 cell noCPT 5.8µM (no result: DRD3 antagonist, IL-1B inflam inh)
Brc1ccc(OCCOCCN2CCOCC2)cc1	none
CC(C)N(C(=S)Nc1cccc(C(F)(F)F)c1)C(C)c1ccccn1 (configuration not stated)	IL-1B inflam inh -91.4, TDP1 cell noCPT inconclusive
COc1ccccc1NC(=O)CCS(=O)(=O)c1cc2c3c(c1)CCN3C(=O)CC2	DT40 TDP1 CPT inconclusive (no result: DRD3 antagonist, IL-1B inflam inh)
CCN(CC)CCCN(C(=O)c1ccc(F)cc1)c1nc(-c2ccc(OC)cc2)cs1	DRD3 antagonist inconclusive, DT40 TDP1 CPT 13µM, IL-1B inflam inh -93.4, TDP1 cell noCPT 10.3µM (no result: ClpP mod)
CC(SC1=NCCS1)C(=O)Nc1nnc(-c2ccc(Br)cc2)s1 (configuration not stated)	DT40 TDP1 CPT inconclusive, TDP1 cell noCPT inconclusive
CCN(CC)S(=O)(=O)c1ccc(C)c(NC(=O)Cc2ccc(S(=O)(=O)N3CCOCC3)s2)c1	DT40 TDP1 CPT inconclusive, TDP1 cell noCPT 21µM
CC1=CC(=O)C(C(C)=Nc2ccccc2[N+](=O)[O-])C(=O)O1 (configuration not stated)	none
Cc1sc2nc3c(SC(C)C(=O)O)cc(C(=O)c4ccccc4O)cn3c(=O)c2c1C (configuration not stated)	DRD3 antagonist inconclusive, IL-1B inflam inh inconclusive
Cc1cccc(Oc2ccc(NC(=O)CCC(=O)OCC(=O)c3ccc(Br)cc3)cc2)c1C	DT40 TDP1 CPT 13µM, TDP1 cell noCPT 11.6µM (no result: DRD3 antagonist, IL-1B inflam inh)
COc1ccc(C(=O)OCc2cc(=O)oc3cc(C)ccc23)cc1S(=O)(=O)N1CCOCC1	TDP1 cell noCPT inconclusive
CCOc1ccc(-c2nonc2NC(=O)c2ccccc2C)cc1	DT40 TDP1 CPT inconclusive, TDP1 cell noCPT inconclusive (no result: DRD3 antagonist, IL-1B inflam inh)
NCCCn1c(C(=O)c2ccc(Cl)cc2)c2ccc([N+](=O)[O-])cc2[n+]1[O-]	DT40 TDP1 CPT 4.1µM, IL-1B inflam inh -60, TDP1 cell noCPT 4.1µM
Cc1cc(C)n2c(NC3CCCCC3)c(-c3cccnc3)nc2n1	DT40 TDP1 CPT inconclusive, TDP1 cell noCPT 16µM
CCOc1ccc(CCNC(=O)CCc2c(C)nc3c(c(C)nn3-c3ccc(C)c(C)c3)c2C)cc1	ClpP mod inconclusive (no result: DRD3 antagonist, IL-1B inflam inh)
CCCC(=O)N1CCc2cc(OC)c(OC)cc2C1COc1ccccc1OC (configuration not stated)	DT40 TDP1 CPT inconclusive, TDP1 cell noCPT 18µM!
CC(C)(C)C(=O)N1NC(=Nc2ccccc2)SC1(C)C	TDP1 cell noCPT 21µM (no result: ClpP mod, IL-1B inflam inh)
COc1ccc2c(c1)c1c(c(=O)n(-c3ccc(OC)c(OC)c3)c(=O)n1CC(=O)N1CCCC1)n2C	none (no result: DRD3 antagonist, IL-1B inflam inh)
COc1ccc(-c2cc(C(=O)c3c(N)n(C)c(=O)n(C)c3=O)c3ccccc3n2)cc1OC	none
CCOc1cccc(CC(=O)N2CCc3c([nH]c4ccccc34)C2c2ccc(SC)cc2)c1OCC (configuration not stated)	TDP1 cell noCPT inconclusive (no result: DRD3 antagonist, IL-1B inflam inh)
COc1ccc(C2=NN(C(=O)CSc3nccn3C)C(c3ccco3)C2)cc1 (configuration not stated)	DT40 TDP1 CPT 18µM, TDP1 cell noCPT inconclusive
CC1CC(C)CN(S(=O)(=O)c2ccc3c(c2)CCN3C(=O)CCC(=O)O)C1 (configuration not stated)	IL-1B inflam inh inconclusive
COc1ccc(C(=O)O)cc1NC(=S)NC(=O)C(c1ccccc1)c1ccccc1	none
C=CCc1cccc(/C=N/NC(=O)c2ccc3nc[nH]c3c2)c1O	DT40 TDP1 CPT 9.2µM, TDP1 cell noCPT 5.8µM
COc1ccc([N+](=O)[O-])cc1NC(=O)c1ccccc1SC	ClpP mod 28µM
COc1cccc2c1Oc1ncccc1N(C(=O)CCC(=O)NCc1ccc(OC(C)C)cc1)C2	DT40 TDP1 CPT inconclusive, TDP1 cell noCPT inconclusive (no result: DRD3 antagonist, IL-1B inflam inh)
Cc1cccc(C)c1NC(=O)CSc1nnc(-c2ccco2)c(-c2ccco2)n1	DRD3 antagonist inconclusive, IL-1B inflam inh -77
c1ccc(-c2ccc(Oc3cc(N4CCOCC4)nc(-c4ccccc4)n3)cc2)cc1	DT40 TDP1 CPT inconclusive, TDP1 cell noCPT inconclusive
Cc1ccc(S(=O)(=O)Cc2nnnn2-c2ccccc2)cc1	none
O=C(NCc1cccc(F)c1)C1CCCN(C(=O)N2CCOc3ccccc32)C1 (configuration not stated)	none (no result: DRD3 antagonist, IL-1B inflam inh)
COc1cc2ncc(C(=O)c3ccc(C)cc3)c(N3CCCCC3)c2cc1OC	DT40 TDP1 CPT 12µM, TDP1 cell noCPT 12µM (no result: DRD3 antagonist, IL-1B inflam inh)
CCCCCOc1ccc(OC(=O)c2ccncc2)cc1	DT40 TDP1 CPT 12µM, TDP1 cell noCPT 13µM
COc1cc(C(=O)Nc2cccc(C)c2C)ccc1OCC(=O)N1CCOCC1	none
C[C@@H]1CN([C@H](C)CO)S(=O)(=O)c2ccc(C#Cc3ccccc3F)cc2O[C@H]1CN(C)C(=O)c1ccc2c(c1)OCO2	DT40 TDP1 CPT 18µM, ClpP mod inconclusive, IL-1B inflam inh -74, TDP1 cell noCPT 6.5µM
FC(F)Sc1ccc(NC(=S)NC2CCCC2)cc1	DT40 TDP1 CPT inconclusive, TDP1 cell noCPT 16µM (no result: ClpP mod)
CCOC(=O)CC1(C)Oc2ccccc2N1S(=O)(=O)c1ccc(C)cc1 (configuration not stated)	DT40 TDP1 CPT 21µM, TDP1 cell noCPT inconclusive
Fc1ccc(CNc2ccn3nc(-c4ccccc4)cc3n2)cc1	DT40 TDP1 CPT inconclusive, TDP1 cell noCPT inconclusive
COc1ccc(NC(=O)N(C)C[C@H]2Oc3ccc(NC(=O)Cc4ccccc4)cc3CC(=O)N([C@H](C)CO)C[C@H]2C)cc1	none
N#CC1=C(N)NC(SCC(=O)Nc2ccccc2)=C(C#N)C12CCCCC2	DT40 TDP1 CPT inconclusive, TDP1 cell noCPT 23µM

Source: PubChem BioAssay (National Center for Advancing Translational Sciences (NCATS))
